Measurements as given in PubChem BioAssay (NCATS).
Inconclusive results are not listed. Calls of active or inactive are those of the source. Calls follow the shape of the dose curve; as a rule, active = well fitted cell-killing curve with a large enough effect; inconclusive = small, poorly fitted or top-dose-only effect, or effect the other way; inactive = no such curve, though single readings can be large or run the other way. Non-standard residues stand in square brackets, D forms with d. Residues, ends and D or L forms follow the SMILES beside them. *: point of attachment. Nva = CCC[C@H](N)C(=O)O; Cbz = O=C(OCc1ccccc1)*

Assays:
[1] = Quantitative High-Throughput drug screen in 47 multiple myeloma cell lines against the NCATS MIPE library collection: MM1S_ATCC cell viability assay (AID 1918980); also: nearly all actives have a fitted effect of over 45% in size
Summary of the method: (§1)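 Inhibition of viability over 48 h was scored by ATP content (CellTiter-Glo) in 500-cell wells. Zero and full viability were defined by media-only and DMSO-only wells.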

[2] = Quantitative High-Throughput drug screen in 47 multiple myeloma cell lines against the NCATS MIPE library collection: MM1R_ATCC cell viability assay (AID 1918981); also: nearly all actives have a fitted effect of over 35% in size
Summary of the method: as §1

[3] = Quantitative High-Throughput drug screen in 47 multiple myeloma cell lines against the NCATS MIPE library collection: KMS28PE_JCRB cell viability assay (AID 1918983); also: nearly all actives have a fitted effect of over 35% in size
Summary of the method: as §1

[4] = Quantitative High-Throughput drug screen in 47 multiple myeloma cell lines against the NCATS MIPE library collection: L363_DSMZ cell viability assay (AID 1918984); also: nearly all actives have a fitted effect of over 40% in size
Summary of the method: as §1

[5] = Quantitative High-Throughput drug screen in 47 multiple myeloma cell lines against the NCATS MIPE library collection: KMS34_JCRB cell viability assay (AID 1918985); also: nearly all actives have a fitted effect of over 40% in size
Summary of the method: as §1

[6] = Quantitative High-Throughput drug screen in 47 multiple myeloma cell lines against the NCATS MIPE library collection: OCIMY7_PLB cell viability assay (AID 1918987); details: OCI-MY7 myeloma viability, CellTiter-Glo ATP, 48 h; viability (% of DMSO): at 45.8 µM (top of the series); also: nearly all actives have a fitted effect of over 65% in size
Summary of the method: as §1

[7] = Quantitative High-Throughput drug screen in 47 multiple myeloma cell lines against the NCATS MIPE library collection: OCIMY5_PLB cell viability assay (AID 1918988); also: nearly all actives have a fitted effect of over 65% in size
Summary of the method: as §1

[8] = Quantitative High-Throughput drug screen in 47 multiple myeloma cell lines against the NCATS MIPE library collection: OPM1_PLB cell viability assay (AID 1918989); also: nearly all actives have a fitted effect of over 40% in size
Summary of the method: as §1

[9] = Quantitative High-Throughput drug screen in 47 multiple myeloma cell lines against the NCATS MIPE library collection: SKMM1_PLB cell viability assay (AID 1919863); details: SKMM1 myeloma viability, CellTiter-Glo ATP, 48 h; viability: active compounds read low; also: nearly all actives have a fitted effect of over 35% in size
Summary of the method: as §1

[10] = Quantitative High-Throughput drug screen in 47 multiple myeloma cell lines against the NCATS MIPE library collection: U266_ATCC cell viability assay (AID 1919864); also: nearly all actives have a fitted effect of over 35% in size
Summary of the method: as §1

[11] = Quantitative High-Throughput drug screen in 47 multiple myeloma cell lines against the NCATS MIPE library collection: XG6_PLB cell viability assay (AID 1919865); also: nearly all actives have a fitted effect of over 40% in size
Summary of the method: as §1

[12] = Quantitative High-Throughput drug screen in 47 multiple myeloma cell lines against the NCATS MIPE library collection: VP6_DJ cell viability assay (AID 1919867); also: nearly all actives have a fitted effect of over 40% in size
Summary of the method: as §1

[13] = Quantitative High-Throughput drug screen in 47 multiple myeloma cell lines against the NCATS MIPE library collection: PE2_PLB cell viability assay (AID 1919869); also: nearly all actives have a fitted effect of over 35% in size
Summary of the method: as §1

[14] = Quantitative High-Throughput drug screen in 47 multiple myeloma cell lines against the NCATS MIPE library collection: PCM6_Riken cell viability assay (AID 1919870); also: nearly all actives have a fitted effect of over 30% in size
Summary of the method: as §1

[15] = Quantitative High-Throughput drug screen in 47 multiple myeloma cell lines against the NCATS MIPE library collection: OPM2_DSMZ cell viability assay (AID 1919872); also: nearly all actives have a fitted effect of over 30% in size
Summary of the method: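 We plated 500 myeloma cells per well, pinned in MIPE 4.0 compounds, and incubated for 48 hours at 37C. ATP was then quantified with CellTiter-Glo, with DMSO and media-only wells defining 100% and 0%.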

[16] = Quantitative High-Throughput drug screen in 47 multiple myeloma cell lines against the NCATS MIPE library collection: OCIMY1_PLB cell viability assay (AID 1918979); also: nearly all actives have a fitted effect of over 35% in size
Summary of the method: as §1

[17] = Quantitative High-Throughput drug screen in 47 multiple myeloma cell lines against the NCATS MIPE library collection: XG1_PLB cell viability assay (AID 1919866); also: nearly all actives have a fitted effect of over 35% in size
Summary of the method: as §1

[18] = Quantitative High-Throughput drug screen in 47 multiple myeloma cell lines against the NCATS MIPE library collection: UTMC2_PLB cell viability assay (AID 1919868); details: CellTiter-Glo ATP luminescence, 48 h; viability (% of DMSO control): at 45.8 µM (top of the series); also: nearly all actives have a fitted effect of over 55% in size
Summary of the method: as §1

[19] = Quantitative High-Throughput drug screen in 47 multiple myeloma cell lines against the NCATS MIPE library collection: RPMI8226_ATCC cell viability assay (AID 1919871); also: nearly all actives have a fitted effect of over 30% in size
Summary of the method: as §1

[20] = Quantitative High-Throughput drug screen in 47 multiple myeloma cell lines against the NCATS MIPE library collection: LP1_DSMZ cell viability assay (AID 1918982); also: nearly all actives have a fitted effect of over 35% in size
Summary of the method: as §1
Potency is read from the fitted curve at half-maximal effect.

CC(=O)SCC(Cc1ccccc1)C(=O)NCC(=O)OCc1ccccc1 (configuration not stated)
active: Potency [1] 590 nM | Potency [2] 3720 nM | Potency [3] 7430 nM | Potency [4] 5900 nM | Potency [5] 2350 nM | Potency [6] 3720 nM | Potency [7] 2640 nM | Potency [8] 5260 nM | Potency [9] 10500 nM | Potency [10] 1320 nM | Potency [11] 1050 nM | Potency [12] 5900 nM | Potency [13] 935 nM | Potency [14] 1480 nM | Potency [15] 5900 nM

CC(C(C)N1CC(=O)NC(=O)C1)N1CC(=O)NC(=O)C1 (configuration not stated)
active: Potency [18] 526 nM
inactive: Potency [16] | Potency [3] | Potency [8] | viability [9] 134% | Potency [10] | Potency [11] | Potency [17] | Potency [12] | Potency [13] | Potency [14] | Potency [19] | Potency [15]

CCCCC(=O)O[C@]1(C(=O)CO)[C@@H](C)C[C@H]2[C@@H]3CCC4=CC(=O)C=C[C@]4(C)[C@@]3(F)[C@@H](O)C[C@@]21C
inactive: Potency [16] | Potency [3] | viability [9] 122% | Potency [10] | Potency [11] | Potency [13] | Potency [15]
active: Potency [5] 37.2 nM | Potency [7] 9.3 nM | Potency [8] 37.2 nM | Potency [19] 11.8 nM

O=C1NC(=O)[C@@H](c2cn3c4c(cccc24)CCC3)[C@H]1c1c[nH]c2ccccc12
active: Potency [1] 18700 nM | Potency [2] 14800 nM | Potency [20] 1050 nM | Potency [3] 833 nM | Potency [4] 118 nM | Potency [5] 418 nM | Potency [7] 132 nM | Potency [8] 2090 nM | Potency [9] 132 nM | Potency [12] 526 nM | Potency [18] 332 nM | Potency [13] 1870 nM | Potency [14] 5900 nM | Potency [19] 16600 nM | Potency [15] 1320 nM

NC(=O)Nc1cc(-c2ccc(CN3CCOCC3)cc2)sc1C(N)=O
active: Potency [1] 16600 nM | Potency [2] 20900 nM | Potency [3] 18700 nM | Potency [4] 5900 nM | Potency [5] 4180 nM | Potency [6] 83.3 nM | Potency [7] 37.2 nM | Potency [8] 3720 nM | Potency [9] 18700 nM | Potency [10] 16600 nM | Potency [11] 743 nM | Potency [17] 132 nM | Potency [12] 833 nM | Potency [13] 1480 nM | Potency [14] 1660 nM | Potency [19] 7430 nM | Potency [15] 14800 nM

COc1ccc2c(c1OC)C(=O)OC2[C@H]1c2c(cc3c(c2OC)OCO3)CCN1C (some centres not stated)
active: Potency [1] 332 nM | Potency [2] 418 nM | Potency [20] 132 nM | Potency [3] 52.6 nM | Potency [4] 74.3 nM | Potency [5] 37.2 nM | Potency [7] 23.5 nM | Potency [8] 469 nM | Potency [10] 1660 nM | Potency [11] 46.9 nM | Potency [17] 41.8 nM | Potency [12] 74.3 nM | Potency [18] 132 nM | Potency [13] 372 nM | Potency [14] 469 nM | Potency [19] 3720 nM | Potency [15] 66.2 nM

CCC[C@@H](C=O)NC(=O)[C@H](CC(C)C)NC(=O)[C@H](CC(C)C)NC(=O)OCc1ccccc1 (Cbz-Leu-Leu-[Nva]-aldehyde)
active: Potency [16] 743 nM | Potency [3] 662 nM | Potency [5] 743 nM | Potency [6] 372 nM | Potency [7] 935 nM | Potency [8] 590 nM | Potency [9] 1870 nM | Potency [10] 372 nM | Potency [11] 264 nM | Potency [17] 372 nM | Potency [12] 235 nM | Potency [18] 1480 nM | Potency [13] 418 nM | Potency [14] 469 nM | Potency [19] 1320 nM | Potency [15] 1660 nM

FC(F)c1nc2ccccc2n1-c1nc(N2CCOCC2)nc(N2CCOCC2)n1
active: Potency [1] 590 nM | Potency [2] 743 nM | Potency [20] 20.9 nM | Potency [3] 418 nM | Potency [6] 372 nM | Potency [7] 1320 nM | Potency [8] 469 nM | Potency [9] 1480 nM | Potency [11] 590 nM | Potency [12] 132 nM | Potency [18] 118 nM | Potency [13] 372 nM | Potency [19] 296 nM | Potency [15] 2090 nM

O=S(=O)(O)CCSSCCS(=O)(=O)O
active: Potency [1] 18700 nM
inactive: Potency [2] | Potency [20] | Potency [7] | Potency [8] | Potency [11] | Potency [18] | Potency [14]

Cc1cnc(Nc2ccc(N3CCN(C)CC3)cc2)nc1Nc1cccc(S(=O)(=O)NC(C)(C)C)c1
active: Potency [1] 3320 nM | Potency [2] 5260 nM | Potency [20] 5260 nM | Potency [3] 7430 nM | Potency [4] 3720 nM | Potency [6] 935 nM | Potency [7] 1480 nM | Potency [8] 935 nM | Potency [9] 3320 nM | Potency [10] 11800 nM | Potency [17] 469 nM | Potency [12] 469 nM | Potency [18] 2350 nM | Potency [13] 1320 nM | Potency [14] 3720 nM | Potency [19] 4180 nM
